The nature of experiment [1]: Nuclear factor erythroid 2-related factor 2/antioxidant responsive element (Nrf2/ARE) small molecule agonists: qHTS cell viability counter screen in human keratinocytes (AID 1919968; active = well fitted curve in the direction sought with a large enough effect in the repeat runs; an effect the other way counts as inactive or inconclusive; also: nearly all actives have a fitted effect of over 55% in size). Summed up: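 Parallel cytotoxicity read: KeratinoSens HaCaT cells, compound treatment 23 h, viability by CellTiter-Fluor fluorescence 1 h post-reagent.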
Experiment [2] is described as follows: Nuclear factor erythroid 2-related factor 2/antioxidant responsive element (Nrf2/ARE) small molecule agonists: luciferase reporter gene qHTS assay in human keratinocytes (AID 1919969). Also: nearly all actives have a fitted effect of over 35% in size. Also: potency is read from the fitted curve at half-maximal effect. For orientation: Reporter assays use an easily measured gene product as a stand-in for the process of interest.
For experiment [3], the target named is Gonadotropin-releasing hormone receptor (Homo sapiens) (UniProt P30968). Kind of experiment: Human gonadotropin-releasing hormone receptor (GnRHR) small molecule agonists, calcium flux assay in GnRHR-HEK293 cells (AID 1920063). Also: nearly all actives have a fitted effect of over 35% in size. An outline of the steps:
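Calcium flux, agonist mode, human GnRHR stably integrated in HEK293; dye 1 h at 37 C before compound; Ex/Em=480/540 kinetic read, 3 min; 15 concentrations, triplicate.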
On the technique in general: A change in cytosolic calcium serves as a functional read-out for many receptors and channels.

In experiment [4] the target is KiSS-1 receptor (Homo sapiens) (UniProt Q969F8). Kind of experiment: Human kisspeptin (KISS1R) small molecule agonists, calcium flux assay in KISS1R-HEK293 cells (AID 1920064; active = well fitted curve in the direction sought with a large enough effect in the repeat runs; an effect the other way counts as inactive or inconclusive). An outline of the steps:
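Triplicate 15-concentration series were applied to dye-loaded human KISS1R HEK293 cells, and agonist-evoked calcium fluorescence was captured for 3 min.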

The nature of experiment [5]: G protein-coupled receptor (GPCR) small molecule agonists, calcium flux assay: HEK293 wild type cell line counter screen (AID 1920065). An outline of the steps:
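Non-specific calcium responders were flagged by adding DMSO-dissolved compounds to dye-loaded cells and reading 480/540 nm fluorescence each second for 3 min; ATP served as positive control.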

Experiment [6] in a line: p53 small molecule agonists, cell-based qHTS assay with human liver microsomes (AID 1963577). Summed up: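 Fluorescence of the beta-lactamase reporter in p53RE-bla cells, detected with LiveBLAzer substrate (2 h, room temperature, dark), served as the read-out after 16 h compound exposure at 37 C with human liver microsomes and NADPH, each 0.5 mg/mL final.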
Background: Quantitative high-throughput screening tests each substance at several concentrations.

Experiment [7] in a line: p53 small molecule agonists, cell-based qHTS assay with rat liver microsomes (AID 1963578). Summed up:
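Cells carrying a p53 response element–beta-lactamase reporter were plated and rested 5 h, then dosed with compound in DMSO plus rat liver microsomes and NADPH, each at 0.5 mg/mL final. After 16 h at 37 C, LiveBLAzer substrate was added for 2 h.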

A short description of experiment [8]: p53 small molecule agonists, cell-based qHTS assay with human liver microsomes: qHTS cell viability counter screen (AID 1963579). Also: nearly all actives have a fitted effect of over 45% in size. An outline of the steps:
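Cytotoxicity counter screen: p53RE-bla, 4,000 cells/well; 5 h settle, 37 C/5% CO2; cpd + HLM 0.5 mg/mL + NADPH 0.5 mg/mL (final); 16 h, 37 C; CellTiter-Glo, 30 min RT, luminescence.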

Experiment [9] in a line: p53 small molecule agonists, cell-based qHTS assay: qHTS cell viability counter screen (AID 1963581). Also: nearly all actives have a fitted effect of over 45% in size. An outline of the steps: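 Multiplexed with the reporter read, a CellTiter-Glo step (30 min, room temperature) gauges ATP-based viability of HCT-116 p53RE-bla cells after 16 h compound incubation at 37 C.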
Experiment [10] can be described thus: p53 small molecule agonists, cell-based qHTS assay (AID 1963582; active = well fitted activation curve with a large enough effect in the signal ratio in the repeat runs, not every such curve was filed as active; the % refers to the signal ratio). An outline of the steps: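 Beta-lactamase reporter cells (p53RE-bla) treated with compounds for 16 h at 37 C; FRET substrate, 2 h, room temperature; fluorescence intensity.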
Experiment [11] concerns the target 5-hydroxytryptamine receptor 2A (Homo sapiens) (UniProt P28223). Kind of experiment: 5-hydroxytryptamine receptor 2A (HTR2A) small molecule antagonists, cell-based qHTS assay (AID 1963586). Also: nearly all actives have a fitted effect of over 45% in size. Summed up:
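CHO cells stably expressing human HTR2A were plated for 18 h at 37 C, then loaded with calcium dye for 1 h. Compounds were preincubated 5 min at room temperature before DOI (4 nM solution) was added. Kinetic fluorescence was read for 3 min.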

Experiment [12] shares this target. As to the kind of experiment: 5-hydroxytryptamine receptor 2A (HTR2A) small molecule agonists, cell-based qHTS assay (AID 1963587). Also: nearly all actives have a fitted effect of over 30% in size. Also: potency is read from the fitted curve at half-maximal effect. Summed up:
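Kinetic calcium-flux fluorescence (2 min, 1 sec intervals) after compound addition in agonist mode. HTR2A-CHO cells were cultured 18 h, then dye-loaded 1 h at 37 C.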

Experiment [13] addresses Muscarinic acetylcholine receptor M1 (Homo sapiens) (UniProt P11229). Kind of experiment: Cholinergic receptor muscarinic 1 (CHRM1) small molecule antagonists, cell-based qHTS assay (AID 1963588). Also: nearly all actives have a fitted effect of over 40% in size. Also: potency is read from the fitted curve at half-maximal effect. Summed up:
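Compounds were tested at 15 concentrations in three independent runs. Dye-loaded CHRM1-CHO cells were exposed 5 min at room temperature before stimulation by acetylcholine added at 50nM. Intracellular calcium was read kinetically on FDSS for 3 min.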

Experiment [14] has the same target. As to the kind of experiment: Cholinergic receptor muscarinic 1 (CHRM1) small molecule agonists, cell-based qHTS assay (AID 1963589). Also: nearly all actives have a fitted effect of over 35% in size. Summed up:
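qHTS, 15-point titration, 3 independent runs: compounds pin-transferred onto dye-loaded CHRM1-CHO cells (human M1), calcium fluorescence followed every second to detect agonism.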

Experiment [15] can be described thus: cAMP Responsive Elements (CRE) small molecule agonists, cell-based qHTS assay (AID 1963590). An outline of the steps: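 Quantitative HTS for CRE agonists: HEK 293T CRE-bla cells, overnight plating, 3 h compound incubation at 37 C/5% CO2, then 2 h room-temperature LiveBLAzer B/G FRET substrate loading.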
Experiment [16] is described as follows: cAMP Responsive Elements (CRE) small molecule antagonists, cell-based qHTS assay (AID 1963591; active = well fitted inhibition curve with a large enough effect in the signal ratio in the repeat runs, not every such curve was filed as active; the % refers to the signal ratio). Summed up:
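Fluorescence intensity from cleaved LiveBLAzer B/G substrate (2 h, room temperature) quantified CRE-bla activity in HEK 293T cells exposed 3 h to compound with 0.25 uM final NKH477.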

For experiment [17], the target named is Beta-2 adrenergic receptor (Homo sapiens) (UniProt P07550). Kind of experiment: Adrenergic beta2 receptor (ADRB2) small molecule antagonists, cell-based qHTS assay (AID 1963592). Also: series mostly up to about 92 µM; nearly all actives have a fitted effect of over 50% in size. An outline of the steps: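 Assay format: CHO-ADRB2 cells, 18-20hr seeding at 37C/5% CO2, then compound plus 1nM isoproterenol agonist mix for 0.5hr RT. Homogeneous time-resolved fluorescence cAMP detection after 1hr, expressed as 665/615 nm ratio.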
Chain of Beta-2 adrenergic receptor (Homo sapiens) (P07550 whole entry, looked up): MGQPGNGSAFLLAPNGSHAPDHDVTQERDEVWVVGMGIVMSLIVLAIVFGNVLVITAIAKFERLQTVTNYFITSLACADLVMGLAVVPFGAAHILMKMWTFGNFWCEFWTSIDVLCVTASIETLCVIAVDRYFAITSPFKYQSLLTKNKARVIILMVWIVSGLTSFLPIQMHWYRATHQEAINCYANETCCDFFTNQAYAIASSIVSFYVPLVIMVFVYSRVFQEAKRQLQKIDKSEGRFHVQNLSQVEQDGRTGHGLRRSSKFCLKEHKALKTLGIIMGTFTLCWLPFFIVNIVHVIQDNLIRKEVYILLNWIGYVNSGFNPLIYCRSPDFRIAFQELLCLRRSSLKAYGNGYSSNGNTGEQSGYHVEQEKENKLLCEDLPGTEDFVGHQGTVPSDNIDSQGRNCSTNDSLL

Experiment [18] concerns the target D(2) dopamine receptor (Homo sapiens) (UniProt P14416). Kind of experiment: Dopamine D2 receptor (DRD2) small molecule agonists, cell-based qHTS assay (AID 1963594). Also: nearly all actives have a fitted effect of over 35% in size. Summed up:
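cAMP accumulation in DRD2-HEK293 cells measured by HTRF after 1 h detection; compounds added 10 min before NKH477 (200nM […]) forskolin-analogue stimulation, 30 min at room temperature, with Ro20-1724 present at 0.1 mM final.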

For experiment [19] the target is unchanged. As to the kind of experiment: Dopamine D2 receptor (DRD2) small molecule antagonists, cell-based qHTS assay (AID 1963595; active = well fitted inhibition curve with a large enough effect in the signal ratio in the repeat runs, with a control signal flat; the % refers to the signal ratio). An outline of the steps:
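Antagonist mode in DRD2-HEK293 cells: after compound addition with 0.1 mM Ro20-1724, cells received quinpirole (12 nM) and NKH477 (200 nM) for 30 min at room temperature; HTRF cAMP read after 1 h detection.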

Experiment [20] is described as follows: p53 small molecule agonists, cell-based qHTS assay with rat liver microsomes: qHTS cell viability counter screen (AID 1963580). Also: nearly all actives have a fitted effect of over 45% in size. An outline of the steps: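 Rat liver microsome (0.5 mg/mL final) and NADPH (0.5 mg/mL final) co-incubation with compounds for 16 h at 37 C on HCT-116 p53RE-bla cells; cytotoxicity taken from intracellular ATP luminescence.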

Among the data in PubChem BioAssay (Tox21) are Potency values, retold here.

Each structure is given as a SMILES string. Where “and” joins values, the source holds several entries; their conditions need not be identical. Identical values can stand only once. Results filed as inconclusive are left out. More than one record can exist for a structure, and the calls need not agree. Calls of active or inactive are those of the source. Unless noted, calls follow the shape of the full dose curve.

Chain of 5-hydroxytryptamine receptor 2A (Homo sapiens) (P28223 whole entry, looked up): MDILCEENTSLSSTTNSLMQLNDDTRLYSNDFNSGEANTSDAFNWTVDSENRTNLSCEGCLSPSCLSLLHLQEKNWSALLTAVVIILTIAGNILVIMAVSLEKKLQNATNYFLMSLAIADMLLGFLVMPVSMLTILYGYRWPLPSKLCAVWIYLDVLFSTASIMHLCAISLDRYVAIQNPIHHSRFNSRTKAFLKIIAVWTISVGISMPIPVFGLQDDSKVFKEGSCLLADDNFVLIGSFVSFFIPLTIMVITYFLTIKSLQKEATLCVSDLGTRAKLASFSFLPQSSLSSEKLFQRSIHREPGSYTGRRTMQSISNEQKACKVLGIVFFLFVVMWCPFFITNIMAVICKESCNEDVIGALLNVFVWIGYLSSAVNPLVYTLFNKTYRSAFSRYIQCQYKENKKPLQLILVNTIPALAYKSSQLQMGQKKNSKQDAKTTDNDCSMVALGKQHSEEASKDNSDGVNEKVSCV
Chain of KiSS-1 receptor (Homo sapiens) (Q969F8 whole entry, looked up): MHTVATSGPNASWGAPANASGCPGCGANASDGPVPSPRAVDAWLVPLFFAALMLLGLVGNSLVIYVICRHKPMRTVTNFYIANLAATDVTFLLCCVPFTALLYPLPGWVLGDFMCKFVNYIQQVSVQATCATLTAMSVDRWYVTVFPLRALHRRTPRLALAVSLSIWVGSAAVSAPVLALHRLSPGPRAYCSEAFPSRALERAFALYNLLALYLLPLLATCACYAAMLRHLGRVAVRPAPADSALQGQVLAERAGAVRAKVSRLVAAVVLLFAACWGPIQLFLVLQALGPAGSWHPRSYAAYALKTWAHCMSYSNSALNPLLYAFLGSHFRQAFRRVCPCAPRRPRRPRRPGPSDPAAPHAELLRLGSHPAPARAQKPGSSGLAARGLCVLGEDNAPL
Chain of Gonadotropin-releasing hormone receptor (Homo sapiens) (P30968 whole entry, looked up): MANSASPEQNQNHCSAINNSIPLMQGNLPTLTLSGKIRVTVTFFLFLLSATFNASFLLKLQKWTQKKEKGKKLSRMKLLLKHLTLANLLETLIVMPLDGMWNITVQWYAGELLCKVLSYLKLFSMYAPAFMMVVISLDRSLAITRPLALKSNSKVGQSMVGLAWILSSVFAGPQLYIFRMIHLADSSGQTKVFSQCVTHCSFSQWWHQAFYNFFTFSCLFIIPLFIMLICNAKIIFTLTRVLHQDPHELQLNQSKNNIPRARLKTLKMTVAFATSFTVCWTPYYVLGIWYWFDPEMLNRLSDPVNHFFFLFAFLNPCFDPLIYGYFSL
Chain of Muscarinic acetylcholine receptor M1 (Homo sapiens) (P11229 whole entry, looked up): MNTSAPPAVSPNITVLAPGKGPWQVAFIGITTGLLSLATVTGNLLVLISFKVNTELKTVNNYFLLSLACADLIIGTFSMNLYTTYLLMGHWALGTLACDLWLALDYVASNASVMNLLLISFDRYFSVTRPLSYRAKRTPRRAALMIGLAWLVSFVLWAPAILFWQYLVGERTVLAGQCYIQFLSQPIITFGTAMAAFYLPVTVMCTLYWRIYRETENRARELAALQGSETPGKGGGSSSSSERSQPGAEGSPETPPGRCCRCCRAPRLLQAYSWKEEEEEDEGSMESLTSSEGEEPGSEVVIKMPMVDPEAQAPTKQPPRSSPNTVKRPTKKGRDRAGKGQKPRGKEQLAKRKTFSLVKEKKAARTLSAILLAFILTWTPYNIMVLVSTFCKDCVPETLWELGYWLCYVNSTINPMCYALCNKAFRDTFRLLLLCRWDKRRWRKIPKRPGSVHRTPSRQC
Chain of D(2) dopamine receptor (Homo sapiens) (P14416 whole entry, looked up): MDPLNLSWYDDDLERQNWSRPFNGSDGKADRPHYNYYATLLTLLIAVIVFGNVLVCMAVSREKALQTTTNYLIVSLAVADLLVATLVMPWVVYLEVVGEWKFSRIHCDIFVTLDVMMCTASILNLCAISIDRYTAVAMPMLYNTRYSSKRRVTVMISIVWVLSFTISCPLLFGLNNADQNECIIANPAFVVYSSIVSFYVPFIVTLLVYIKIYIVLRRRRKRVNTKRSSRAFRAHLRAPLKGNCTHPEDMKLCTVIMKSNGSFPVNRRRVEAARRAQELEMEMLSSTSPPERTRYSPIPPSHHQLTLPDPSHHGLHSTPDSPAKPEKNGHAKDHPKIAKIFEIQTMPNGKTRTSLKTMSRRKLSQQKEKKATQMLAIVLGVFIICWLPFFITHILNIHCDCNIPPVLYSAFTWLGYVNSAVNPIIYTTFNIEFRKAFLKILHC

`ClC1C(Cl)C(Cl)C(Cl)C(Cl)C1Cl` (stereo not given): the Potency result in [1], in [3], in [4], in experiment [5], in experiment [6] and in experiment [7] was “inactive” in each case. Besides, the Potency result in experiment [8], in [9], in experiment [10], in experiment [11], in experiment [13] and in [14] was “inactive” throughout. Besides, the Potency result in experiment [15], in experiment [16], in experiment [17], in experiment [18] and in experiment [19] was “inactive” throughout. The Potency in experiment [2] is 62.4 µM (active) and inactive; in experiment [12], “inactive and 54.9 µM (active)”.

Turning to `CC1=C(C(=O)Nc2ccccc2)SCCO1`, the Potency result in experiment [1], in [3], in [4], in [5], in experiment [6] and in experiment [7] was “inactive” each time. The Potency entry in experiment [8], in [9], in experiment [10], in [11], in [12] and in experiment [13] was “inactive” each time. Also, the Potency result in experiment [14], in [15], in experiment [16], in experiment [17], in [18] and in experiment [19] was “inactive” in each case. Further, the Potency result in experiment [2] is “inactive and 61.1 µM (active)”.

With `O=[N+]([O-])c1ccc(Oc2ccc(Cl)cc2Cl)cc1`, the Potency result in experiment [1], in experiment [2], in experiment [3], in [4], in [5] and in [6] was “inactive” each time. Further, the Potency result in experiment [7], in experiment [8], in experiment [20], in experiment [11], in experiment [12] and in experiment [13] was “inactive” throughout. For the same compound, the Potency entry in experiment [14], in [15], in experiment [17], in experiment [18] and in experiment [19] was “inactive” in each case.

In the case of `ClCCN1CCCC1`, the Potency entry in experiment [1], in experiment [2], in experiment [3], in [4], in experiment [5] and in experiment [6] was “inactive” in each case. Moreover, the Potency entry in experiment [7], in experiment [8], in experiment [9], in experiment [10], in experiment [11] and in [12] was “inactive” throughout. For the same compound, the Potency result in [13], in [14], in experiment [15], in experiment [17], in [18] and in experiment [19] was “inactive” throughout.

Consider `CC(C)N(C(=O)SCC(Cl)=C(Cl)Cl)C(C)C`, for which the Potency result in experiment [1], in [2], in [3], in experiment [4], in experiment [5] and in experiment [6] was “inactive” throughout. In addition, the Potency entry in experiment [7], in experiment [8], in [9], in experiment [10], in experiment [11] and in [12] was “inactive” each time. For the same compound, the Potency entry in experiment [14], in [15], in experiment [17], in experiment [18] and in experiment [19] was “inactive” in each case. Further, the Potency in [13] is 23.4 µM (active).

Regarding `OCCSSCCO`, the Potency result in [1], in [2], in experiment [3], in experiment [4], in [5] and in experiment [6] was “inactive” each time. For the same compound, the Potency entry in experiment [7], in [8], in experiment [20], in [10], in [11] and in [12] was “inactive” throughout. The Potency entry in experiment [13], in experiment [14], in [15], in [17] and in [19] was “inactive” throughout.

`CCN`: the Potency result in [1], in experiment [2], in experiment [3], in experiment [4], in [5] and in [6] was “inactive” throughout. Moreover, the Potency entry in [7], in [8], in experiment [20], in experiment [11], in [12] and in experiment [13] was “inactive” in each case. In addition, the Potency entry in [14], in experiment [15], in [16], in [18] and in [19] was “inactive” each time.
